Results as given in PubChem BioAssay AID504432 (National Center for Advancing Translational Sciences (NCATS), 2011).
Results filed as inconclusive are left out. Calls of active or inactive are those of the source. Calls follow the shape of the dose curve; as a rule, active = well fitted inhibition curve with a large enough effect; inconclusive = small, poorly fitted or top-dose-only effect, or another doubt; inactive = flat fitted curve, though single readings scatter.

Test: Confirmation Concentration-Response Assay for lipid storage modulators: for probe SAR round 2
Details: Drosophila S3 cells, BODIPY lipid droplet fluorescence, 18-24 h
Source text: NIH Molecular Libraries Probe Production Centers Network [MLPCN] NIH Chemical Genomics Center [NCGC] MLPCN Grant: 1 R03 MH085686-01 Assay Submitter (PI): Beller, Mathias; Max-Planck-Institut fur Biophysikalische Chemie NCGC Assay Overview: Storing lipids as a reservoir for energy or the anabolism of elementary metabolites is a common feature of probably all cells and is conserved from bacteria to humans. The universal cellular lipid storage organelle is the so-called lipid storage droplet (LD). Although ubiquitous, LDs share a simple structure composed of a hydrophobic core that harbors the storage lipids, which is shielded by a droplet-specific phospholipid monolayer to which proteins are attached. […]
We dispensed 4 uL of cells at 1.25 x 10^6 cells/mL into LoBase Aurora COC 1,536-well plates (black walled, clear bottom) with a bottle-valve solenoid-based dispenser (Aurora) to obtain 5,000 cells/well. […] Fluorescence was detected by excitation of the fluorophores with a 488-nm laser on an Acumen Explorer (TTP Lab Tech). […] Cells were detected using channel 3 (575- 640 nm) with 5-um width and 100-um depth filters. The ratio of the total intensity in PMT channel 1 over total intensity of channel 3 was also calculated. […]

## CCC/C=C/C/C=C/C=C/C=N/NN=O
  Potency: 2810 nM (active)
